Data as given in the supplement of paper PMC11732987, “Enantioselective OTUD7B fragment discovery through chemoproteomics screening and high-throughput optimisation” (Communications Chemistry, 2025).

Experiments:
Assay in all cases: log2 ratio of Biotin-Ahx-Ub-VS probe labelling (fragment/DMSO); higher = less target engagement (more negative = stronger competition), active = hit call of the paper (q ≤ 0.05, log2 ratio ≤ -1)
Conditions in all cases: compound concentration: 200 uM; treatment time: 3 h
[1] = target: USP34 (UniProt Q70CQ2)
Sequence of USP34 (Q70CQ2 whole entry, the tested form may be a part): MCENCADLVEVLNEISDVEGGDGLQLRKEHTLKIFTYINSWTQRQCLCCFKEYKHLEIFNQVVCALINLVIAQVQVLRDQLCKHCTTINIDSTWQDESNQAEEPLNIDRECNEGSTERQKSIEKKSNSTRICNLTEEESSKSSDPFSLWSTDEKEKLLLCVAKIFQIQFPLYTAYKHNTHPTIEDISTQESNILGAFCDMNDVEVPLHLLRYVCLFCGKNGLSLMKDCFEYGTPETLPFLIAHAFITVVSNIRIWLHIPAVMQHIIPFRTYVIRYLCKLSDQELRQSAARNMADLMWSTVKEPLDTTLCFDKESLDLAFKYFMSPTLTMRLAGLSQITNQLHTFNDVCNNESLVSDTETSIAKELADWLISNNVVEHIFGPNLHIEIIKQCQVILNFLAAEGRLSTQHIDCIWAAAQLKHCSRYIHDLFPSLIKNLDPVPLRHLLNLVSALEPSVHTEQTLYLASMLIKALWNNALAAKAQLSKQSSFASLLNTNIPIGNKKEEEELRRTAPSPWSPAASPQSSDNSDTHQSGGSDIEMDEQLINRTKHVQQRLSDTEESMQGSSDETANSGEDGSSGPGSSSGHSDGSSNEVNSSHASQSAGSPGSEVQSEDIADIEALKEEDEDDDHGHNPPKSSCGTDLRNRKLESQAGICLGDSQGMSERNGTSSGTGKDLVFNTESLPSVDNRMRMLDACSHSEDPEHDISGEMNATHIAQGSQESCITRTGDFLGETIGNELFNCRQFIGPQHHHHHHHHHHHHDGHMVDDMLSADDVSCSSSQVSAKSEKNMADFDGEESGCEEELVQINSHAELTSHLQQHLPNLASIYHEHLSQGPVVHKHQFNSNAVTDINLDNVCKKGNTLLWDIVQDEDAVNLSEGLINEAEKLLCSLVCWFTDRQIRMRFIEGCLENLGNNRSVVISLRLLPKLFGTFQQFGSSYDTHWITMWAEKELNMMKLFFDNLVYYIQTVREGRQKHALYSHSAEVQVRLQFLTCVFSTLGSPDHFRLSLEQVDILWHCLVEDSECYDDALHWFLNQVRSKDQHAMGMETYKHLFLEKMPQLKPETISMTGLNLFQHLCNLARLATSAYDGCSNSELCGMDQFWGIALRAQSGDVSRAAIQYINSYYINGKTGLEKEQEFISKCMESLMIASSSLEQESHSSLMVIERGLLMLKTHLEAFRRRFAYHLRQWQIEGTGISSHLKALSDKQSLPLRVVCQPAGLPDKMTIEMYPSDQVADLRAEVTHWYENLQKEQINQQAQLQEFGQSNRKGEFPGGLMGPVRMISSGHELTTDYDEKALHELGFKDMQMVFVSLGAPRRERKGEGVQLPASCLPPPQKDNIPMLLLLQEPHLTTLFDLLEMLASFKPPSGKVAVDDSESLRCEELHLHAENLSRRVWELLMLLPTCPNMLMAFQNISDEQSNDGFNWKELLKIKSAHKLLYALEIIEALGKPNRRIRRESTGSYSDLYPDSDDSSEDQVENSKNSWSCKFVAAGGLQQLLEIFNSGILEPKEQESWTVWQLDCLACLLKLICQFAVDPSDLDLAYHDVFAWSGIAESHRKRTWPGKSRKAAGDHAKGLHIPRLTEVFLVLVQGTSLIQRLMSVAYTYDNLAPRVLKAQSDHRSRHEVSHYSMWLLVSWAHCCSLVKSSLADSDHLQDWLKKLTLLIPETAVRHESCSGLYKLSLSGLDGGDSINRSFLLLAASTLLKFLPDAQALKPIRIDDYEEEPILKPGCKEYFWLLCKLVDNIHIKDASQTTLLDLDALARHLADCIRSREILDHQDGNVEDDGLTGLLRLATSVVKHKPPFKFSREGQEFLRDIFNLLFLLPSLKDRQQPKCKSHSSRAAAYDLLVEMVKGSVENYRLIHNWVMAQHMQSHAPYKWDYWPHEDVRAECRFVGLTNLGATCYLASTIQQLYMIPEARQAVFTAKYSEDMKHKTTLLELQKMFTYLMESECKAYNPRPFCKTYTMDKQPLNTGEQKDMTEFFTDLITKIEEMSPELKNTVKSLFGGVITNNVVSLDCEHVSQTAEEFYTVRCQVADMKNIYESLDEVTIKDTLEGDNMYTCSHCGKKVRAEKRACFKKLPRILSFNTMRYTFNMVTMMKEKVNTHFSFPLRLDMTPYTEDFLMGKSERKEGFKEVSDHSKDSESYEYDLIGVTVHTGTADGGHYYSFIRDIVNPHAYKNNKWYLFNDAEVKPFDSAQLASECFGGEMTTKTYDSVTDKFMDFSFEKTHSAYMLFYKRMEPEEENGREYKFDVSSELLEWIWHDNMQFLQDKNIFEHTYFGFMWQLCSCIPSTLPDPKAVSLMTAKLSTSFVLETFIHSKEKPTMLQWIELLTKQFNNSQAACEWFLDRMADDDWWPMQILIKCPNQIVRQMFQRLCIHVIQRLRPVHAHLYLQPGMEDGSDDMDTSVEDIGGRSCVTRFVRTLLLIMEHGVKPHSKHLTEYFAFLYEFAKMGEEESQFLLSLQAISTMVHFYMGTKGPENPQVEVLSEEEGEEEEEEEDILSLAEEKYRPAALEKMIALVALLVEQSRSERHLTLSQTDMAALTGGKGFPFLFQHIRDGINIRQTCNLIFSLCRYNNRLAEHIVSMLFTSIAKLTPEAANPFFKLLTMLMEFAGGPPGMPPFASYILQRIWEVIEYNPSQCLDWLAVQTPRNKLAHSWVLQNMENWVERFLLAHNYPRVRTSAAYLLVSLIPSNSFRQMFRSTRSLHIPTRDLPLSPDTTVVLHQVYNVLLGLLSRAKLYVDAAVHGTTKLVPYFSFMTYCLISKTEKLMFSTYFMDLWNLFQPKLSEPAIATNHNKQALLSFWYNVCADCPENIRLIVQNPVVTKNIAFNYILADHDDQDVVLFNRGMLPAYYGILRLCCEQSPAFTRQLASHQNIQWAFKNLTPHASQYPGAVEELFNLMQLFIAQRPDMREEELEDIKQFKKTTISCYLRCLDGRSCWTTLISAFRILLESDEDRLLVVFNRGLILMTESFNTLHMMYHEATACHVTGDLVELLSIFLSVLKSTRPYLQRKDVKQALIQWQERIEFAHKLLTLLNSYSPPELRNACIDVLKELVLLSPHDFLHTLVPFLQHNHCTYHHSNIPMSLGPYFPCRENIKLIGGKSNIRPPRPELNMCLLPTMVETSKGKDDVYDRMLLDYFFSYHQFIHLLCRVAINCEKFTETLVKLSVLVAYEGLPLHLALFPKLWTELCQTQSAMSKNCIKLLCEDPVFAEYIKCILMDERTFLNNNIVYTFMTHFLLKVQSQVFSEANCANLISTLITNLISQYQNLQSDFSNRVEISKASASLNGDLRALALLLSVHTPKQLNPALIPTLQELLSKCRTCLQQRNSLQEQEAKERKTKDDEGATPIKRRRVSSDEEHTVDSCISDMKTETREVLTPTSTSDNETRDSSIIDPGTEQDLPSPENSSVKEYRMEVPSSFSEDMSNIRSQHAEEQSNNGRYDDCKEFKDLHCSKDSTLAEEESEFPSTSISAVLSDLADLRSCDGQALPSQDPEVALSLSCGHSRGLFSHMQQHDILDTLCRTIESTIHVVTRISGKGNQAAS
Summary of the method: (§1)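 Using Biotin-Ahx-Ub-VS at 0.5 µM final for 1 h, DUBs were labelled in HEK293T lysate (495 µg per sample) that had first been treated in triplicate with fragment at 200 µM or vehicle for 3 h. NeutrAvidin enrichment, LysC and trypsin digestion and diaPASEF LC-MS/MS followed. Spectronaut label-free quantities were global-median-normalised. Values are average log2 fragment/vehicle ratios by unpaired t-test, using proteins with ≥2 unique peptides.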

[2] = target: T1, USP36 (UniProt Q9P275)
T1 sequence (whole entry): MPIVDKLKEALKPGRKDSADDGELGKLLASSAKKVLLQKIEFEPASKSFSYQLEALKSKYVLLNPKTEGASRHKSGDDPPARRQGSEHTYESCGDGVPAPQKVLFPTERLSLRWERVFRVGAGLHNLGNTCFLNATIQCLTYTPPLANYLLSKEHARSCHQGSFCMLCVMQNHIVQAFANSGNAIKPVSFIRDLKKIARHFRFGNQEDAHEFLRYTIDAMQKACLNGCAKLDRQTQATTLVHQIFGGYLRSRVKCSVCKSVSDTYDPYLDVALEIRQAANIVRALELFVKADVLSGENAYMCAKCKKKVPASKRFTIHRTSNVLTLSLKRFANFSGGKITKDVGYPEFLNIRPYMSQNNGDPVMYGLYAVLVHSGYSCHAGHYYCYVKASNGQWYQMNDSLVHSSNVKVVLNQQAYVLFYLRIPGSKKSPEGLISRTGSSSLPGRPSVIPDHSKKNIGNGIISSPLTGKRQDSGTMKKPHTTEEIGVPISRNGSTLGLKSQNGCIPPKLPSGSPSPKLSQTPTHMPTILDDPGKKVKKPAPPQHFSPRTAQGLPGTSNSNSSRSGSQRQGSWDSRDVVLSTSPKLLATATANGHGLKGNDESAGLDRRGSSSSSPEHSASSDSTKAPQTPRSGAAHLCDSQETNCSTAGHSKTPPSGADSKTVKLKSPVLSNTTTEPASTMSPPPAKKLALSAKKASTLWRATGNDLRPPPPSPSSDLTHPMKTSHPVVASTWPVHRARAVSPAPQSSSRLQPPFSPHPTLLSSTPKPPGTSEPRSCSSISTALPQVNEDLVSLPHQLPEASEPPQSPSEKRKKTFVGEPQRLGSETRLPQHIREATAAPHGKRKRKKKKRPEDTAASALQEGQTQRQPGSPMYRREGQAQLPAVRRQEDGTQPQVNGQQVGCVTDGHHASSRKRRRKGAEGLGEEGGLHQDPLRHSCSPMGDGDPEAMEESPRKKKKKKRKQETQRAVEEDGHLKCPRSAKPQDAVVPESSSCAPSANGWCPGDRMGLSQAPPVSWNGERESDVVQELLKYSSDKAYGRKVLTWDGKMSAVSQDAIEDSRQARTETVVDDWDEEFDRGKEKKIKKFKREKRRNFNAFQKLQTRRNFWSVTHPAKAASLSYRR
Summary of the method: as §1

[3] = target: T2, USP38 (UniProt Q8NB14)
T2 sequence (whole entry): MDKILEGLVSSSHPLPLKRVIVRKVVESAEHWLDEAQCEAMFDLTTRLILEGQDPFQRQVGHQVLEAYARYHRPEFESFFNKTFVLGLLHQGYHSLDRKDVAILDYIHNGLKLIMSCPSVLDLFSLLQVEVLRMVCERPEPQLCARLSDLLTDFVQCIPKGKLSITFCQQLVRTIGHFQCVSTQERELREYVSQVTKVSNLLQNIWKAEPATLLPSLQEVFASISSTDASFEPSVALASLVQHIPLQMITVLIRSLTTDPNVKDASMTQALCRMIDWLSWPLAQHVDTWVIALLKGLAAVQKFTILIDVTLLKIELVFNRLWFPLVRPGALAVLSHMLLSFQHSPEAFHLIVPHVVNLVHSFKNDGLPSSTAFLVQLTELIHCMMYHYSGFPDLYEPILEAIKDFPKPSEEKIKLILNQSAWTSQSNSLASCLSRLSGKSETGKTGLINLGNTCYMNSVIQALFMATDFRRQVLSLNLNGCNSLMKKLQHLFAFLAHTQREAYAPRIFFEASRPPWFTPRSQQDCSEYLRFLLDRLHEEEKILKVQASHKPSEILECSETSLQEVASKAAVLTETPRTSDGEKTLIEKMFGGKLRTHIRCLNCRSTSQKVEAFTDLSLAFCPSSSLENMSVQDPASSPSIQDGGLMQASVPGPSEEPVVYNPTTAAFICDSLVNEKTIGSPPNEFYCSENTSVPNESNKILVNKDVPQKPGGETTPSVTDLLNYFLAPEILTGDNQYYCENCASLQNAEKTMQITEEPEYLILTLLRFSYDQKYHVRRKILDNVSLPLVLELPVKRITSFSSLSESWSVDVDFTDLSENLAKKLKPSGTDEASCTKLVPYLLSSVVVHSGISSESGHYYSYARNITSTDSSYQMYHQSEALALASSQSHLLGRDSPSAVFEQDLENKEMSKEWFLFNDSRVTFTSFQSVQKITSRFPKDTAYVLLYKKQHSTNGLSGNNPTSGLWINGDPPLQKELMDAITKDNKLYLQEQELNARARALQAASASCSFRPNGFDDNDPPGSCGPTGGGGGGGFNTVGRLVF
Summary of the method: as §1

[4] = target: T3, USP39 (UniProt Q53GS9)
T3 sequence (whole entry): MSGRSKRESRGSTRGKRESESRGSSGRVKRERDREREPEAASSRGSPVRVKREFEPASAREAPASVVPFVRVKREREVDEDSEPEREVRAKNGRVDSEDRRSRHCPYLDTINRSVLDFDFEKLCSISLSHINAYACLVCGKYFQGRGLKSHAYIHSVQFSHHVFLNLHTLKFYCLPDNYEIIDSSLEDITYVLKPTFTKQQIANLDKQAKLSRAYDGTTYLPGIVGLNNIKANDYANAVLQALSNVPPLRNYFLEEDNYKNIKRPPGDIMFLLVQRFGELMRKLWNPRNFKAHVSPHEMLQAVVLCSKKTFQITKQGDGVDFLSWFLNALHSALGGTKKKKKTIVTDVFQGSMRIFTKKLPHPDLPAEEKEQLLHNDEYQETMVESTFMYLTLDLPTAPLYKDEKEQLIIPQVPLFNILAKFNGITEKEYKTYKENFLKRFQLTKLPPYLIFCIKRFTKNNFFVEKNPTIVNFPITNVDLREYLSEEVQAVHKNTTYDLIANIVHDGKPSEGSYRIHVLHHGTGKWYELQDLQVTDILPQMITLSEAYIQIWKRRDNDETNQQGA
Summary of the method: as §1

[5] = target: T4, USP4 (UniProt Q13107)
T4 sequence (whole entry): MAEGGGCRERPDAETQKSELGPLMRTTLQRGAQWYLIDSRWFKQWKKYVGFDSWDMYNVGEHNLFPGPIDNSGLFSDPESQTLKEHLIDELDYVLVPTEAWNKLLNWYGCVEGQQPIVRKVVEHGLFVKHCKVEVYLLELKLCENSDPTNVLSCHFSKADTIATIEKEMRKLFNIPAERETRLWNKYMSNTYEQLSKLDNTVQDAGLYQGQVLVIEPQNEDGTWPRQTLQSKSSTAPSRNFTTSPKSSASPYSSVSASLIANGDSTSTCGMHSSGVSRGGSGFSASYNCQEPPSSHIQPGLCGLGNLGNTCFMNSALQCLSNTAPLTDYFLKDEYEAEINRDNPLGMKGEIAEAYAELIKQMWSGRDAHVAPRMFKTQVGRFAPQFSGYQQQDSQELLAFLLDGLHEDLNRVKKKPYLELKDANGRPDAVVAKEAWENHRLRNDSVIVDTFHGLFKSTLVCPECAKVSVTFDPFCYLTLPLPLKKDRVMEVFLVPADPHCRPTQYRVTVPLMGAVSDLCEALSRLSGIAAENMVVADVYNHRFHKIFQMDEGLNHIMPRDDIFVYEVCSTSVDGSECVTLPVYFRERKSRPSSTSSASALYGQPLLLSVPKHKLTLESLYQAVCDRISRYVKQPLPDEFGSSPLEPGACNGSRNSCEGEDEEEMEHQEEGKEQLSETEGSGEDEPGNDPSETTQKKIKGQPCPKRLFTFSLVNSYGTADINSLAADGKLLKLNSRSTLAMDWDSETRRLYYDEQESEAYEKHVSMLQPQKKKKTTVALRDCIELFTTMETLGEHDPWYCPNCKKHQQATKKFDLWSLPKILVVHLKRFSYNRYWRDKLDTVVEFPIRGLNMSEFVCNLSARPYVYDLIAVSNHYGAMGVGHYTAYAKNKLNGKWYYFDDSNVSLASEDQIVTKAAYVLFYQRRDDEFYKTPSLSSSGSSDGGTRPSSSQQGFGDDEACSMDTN
Summary of the method: as §1

Measured: log2 ratio of Biotin-Ahx-Ub-VS probe labelling

CC(NC(=O)CCl)c1ccc2[nH]ncc2c1 (stereo not given)
inactive: [1] -0.271 | [2] -0.00241 | [3] -0.222 | [4] -0.146 | [5] -0.324
